Our source for the max activation and Potency values is PubChem BioAssay (Tox21).

“And” between values parts separate entries of the source, which are not always exact repeats. Equal entries are not always repeated. Records with an inconclusive call do not appear. Where a call stands in place of a potency, no number is given. The source made the active and inactive calls. Calls come from the whole dose curve; as a rule, active = well fitted curve in the direction sought with a large enough effect in the repeat runs; inconclusive = weak or mixed curves; inactive = no such curve, though single readings can be large; an effect the other way counts as inactive or inconclusive.

Nuclear receptor subfamily 1 group I member 2 (Rattus norvegicus), sequence (Q9R1A7 whole entry, looked up): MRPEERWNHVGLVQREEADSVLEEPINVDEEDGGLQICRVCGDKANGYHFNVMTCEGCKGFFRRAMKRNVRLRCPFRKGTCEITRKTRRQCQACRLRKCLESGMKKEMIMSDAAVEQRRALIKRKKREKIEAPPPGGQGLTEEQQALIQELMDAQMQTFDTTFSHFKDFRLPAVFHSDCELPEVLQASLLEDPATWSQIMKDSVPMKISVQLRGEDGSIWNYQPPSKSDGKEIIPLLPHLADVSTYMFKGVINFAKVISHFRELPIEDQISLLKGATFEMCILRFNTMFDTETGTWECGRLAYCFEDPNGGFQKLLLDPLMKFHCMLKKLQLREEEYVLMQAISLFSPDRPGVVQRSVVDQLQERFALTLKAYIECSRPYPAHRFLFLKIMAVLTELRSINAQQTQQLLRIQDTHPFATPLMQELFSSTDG

In one assay the target is Nuclear receptor subfamily 1 group I member 2 (Rattus norvegicus) (UniProt Q9R1A7). Nature of the assay: Rat pregnane X receptor (rPXR) activation by small molecules, qHTS assay (AID 1346983). Note: nearly all actives have a fitted effect of over 20% in size. The conditions noted are these: rPXR luciferase reporter cells, One-Glo luminescence, 24 h; max activation: active compounds read high. Put shortly:
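Cell-based rPXR activation assay: rPXR cells, 2,000 per well, rested 5hr at 37 C, then exposed to compounds in DMSO for 24 hr at 37 C. Luciferase activity read by One-Glo luminescence after 30 min at room temperature.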
(In general: qHTS replaces the single test concentration by a dilution series.)
As for `Nc1ccn([C@H]2CS[C@@H](CO)O2)c(=O)n1`, the max activation is -3.24% (inactive) and -0.136% (inactive).
Turning to `CNC1CCCN(c2c(F)cc3c(=O)c(C(=O)O)cn(C4CC4)c3c2OC)C1` (stereo not drawn), the max activation was -1.63% (inactive).
Same read-out and setting: the same measure for `Nc1ccc(S(=O)(=O)NCc2ccccc2)cc1`: -1.8% (inactive); for `CC(=O)N[C@@H](Cc1ccc(O)cc1)C(=O)O`: -1.6% (inactive).
Same read-out and setting: the same measure for `CC(C)(C)NCC(O)COc1cccc2c1C[C@H](O)[C@H](O)C2` (stereo partly drawn): -1.94% (inactive); for `CCCCC[C@H](O)/C=C/[C@H]1[C@H](O)CC(=O)[C@@H]1C/C=C\CCCC(=O)O`: -0.864% (inactive).
On the same count and under the same terms, the same measure for `O=C1CC[C@@H](C(=O)O)N1`: -5.25% (inactive).
`C[C@H](CS)C(=O)N1CCC[C@H]1C(=O)O`: the max activation was 0.201% (inactive).
For `CC(=O)Oc1cccc(O)c1`, the max activation is -5.99% (inactive).

Another assay deals with Nuclear receptor subfamily 1 group I member 2 (Homo sapiens) (UniProt O75469). Nature of the assay: CYP3A4 induction through human pregnane X receptor (PXR) by small molecules, qHTS assay (AID 1346984). Note: nearly all actives have a fitted effect of over 40% in size. The note with it: DPX-2 HepG2 PXR, CYP3A4-luciferin luminescence, 24 h; series mostly up to 46.1 µM. The method, boiled down:
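Induction measured in HepG2-based DPX-2 cells co-expressing human PXR and a CYP3A4 promoter-driven luciferase. After a 24-hour compound exposure, cells received CYP3A4 luciferin substrate at 3uM final for 3 hours, and light output was then recorded.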
Take `CNC1CCCN(c2c(F)cc3c(=O)c(C(=O)O)cn(C4CC4)c3c2OC)C1` (stereo not drawn): the Potency result is “inactive”.
On the same count and under the same terms, the same measure for `Nc1ccc(S(=O)(=O)NCc2ccccc2)cc1`: “inactive”.
The same measure, in the same setting: the same measure for `CC(=O)N[C@@H](Cc1ccc(O)cc1)C(=O)O`: “inactive”; for `CC(C)(C)NCC(O)COc1cccc2c1C[C@H](O)[C@H](O)C2` (stereo partly drawn): “inactive”; for `CCCCC[C@H](O)/C=C/[C@H]1[C@H](O)CC(=O)[C@@H]1C/C=C\CCCC(=O)O`: “inactive”.
Take `O=C1CC[C@@H](C(=O)O)N1`: the Potency entry is “inactive”.
For the molecule `CC(=O)Oc1cccc(O)c1`, the Potency entry was “inactive”.

A further assay shares this target. The assay is described as follows: Human pregnane X receptor (PXR) activation by small molecules, qHTS assay (AID 1346985). Note: nearly all actives have a fitted effect of over 40% in size. The note with it: DPX-2 HepG2 CYP3A4-luciferase, 24 h; series mostly up to 38.3 µM. Put shortly:
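DPX-2 cells (HepG2 co-transfected with a PXR response element and a CYP3A4-promoter luciferase construct) were seeded at 2,000 per well, rested 5 hr at 37C, then exposed to DMSO-dissolved compounds for 24 hr. Activation was read as luciferase luminescence.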
Take `CNC1CCCN(c2c(F)cc3c(=O)c(C(=O)O)cn(C4CC4)c3c2OC)C1` (stereo not drawn): the Potency entry was “inactive”.
In the case of `Nc1ccc(S(=O)(=O)NCc2ccccc2)cc1`, the Potency entry is “inactive”.
The same measure, in the same setting: the same measure for `CC(=O)N[C@@H](Cc1ccc(O)cc1)C(=O)O`: “inactive”; for `CC(C)(C)NCC(O)COc1cccc2c1C[C@H](O)[C@H](O)C2` (stereo partly drawn): “inactive”; for `CCCCC[C@H](O)/C=C/[C@H]1[C@H](O)CC(=O)[C@@H]1C/C=C\CCCC(=O)O`: “inactive”.
`O=C1CC[C@@H](C(=O)O)N1`: the Potency entry was “inactive”.
Take `CC(=O)Oc1cccc(O)c1`: the Potency result was “inactive”.
